# Experiments:
# Assay in all cases: PBM binding z-score (relative to random genomic background probes); higher = stronger binding; sequences stand for … in GC…GCGATTGACAGCGTAGAATGAAGG
# [1] = tested on: FXR:RXRa (NR concentration 270 nM, RXRa partner concentration 90 nM)
# How it was run: (§1)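 Custom Agilent 4×180K protein-binding microarrays carried double-stranded probes. Their 34-nt variable regions held direct-repeat seeds, single-nucleotide variants, half-site ablations and random human genomic background sequences. Arrays were incubated 1 h with ligand-free nuclear receptor dimers in PBS pH 7.4, 2% milk, 0.02% Triton X-100, 1 mM DTT, 0.2 mg/mL BSA and 0.4 mg/ml salmon testes DNA. Antibodies against each partner (one per run) detected binding, and scanned fluorescence was regression-normalized. Binding z-scores use random background probes as reference.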
# [2] = tested on: LXRa:RXRa (NR concentration 270 nM, RXRa partner concentration 90 nM)
# How it was run: as §1
# [3] = tested on: LXRa homodimer (NR concentration 270 nM)
# How it was run: as §1
# [4] = tested on: LXRb:RXRa (NR concentration 270 nM, RXRa partner concentration 90 nM)
# How it was run: as §1
# [5] = tested on: LXRb homodimer (NR concentration 270 nM)
# How it was run: as §1
# [6] = tested on: PPARa:RXRa (NR concentration 270 nM, RXRa partner concentration 90 nM)
# How it was run: as §1
# [7] = tested on: PPARg:RXRa (NR concentration 180 nM, RXRa partner concentration 90 nM)
# How it was run: as §1
# [8] = tested on: PPARg:RXRa 270nM:90nM, anti-RXR (NR concentration 270 nM, RXRa partner concentration 90 nM)
# How it was run: as §1
# [9] = tested on: PPARg:RXRa 30nM:10nM, anti-RXR (NR concentration 30 nM, RXRa partner concentration 10 nM)
# How it was run: as §1
# [10] = tested on: PPARg:RXRa 90nM:30nM, anti-RXR (NR concentration 90 nM, RXRa partner concentration 30 nM)
# How it was run: as §1
# [11] = tested on: PPARg:RXRa DBDmut IVT, anti-RXR (DBD mutation: RXRa K156A/R161A, NR concentration 270 nM, RXRa partner concentration 90 nM)
# How it was run: as §1
# [12] = tested on: PPARg:RXRa IVT, anti-PPARg (NR concentration 270 nM, RXRa partner concentration 90 nM)
# How it was run: as §1
# [13] = tested on: PPARg DBDmut:RXRa IVT, anti-PPARg (DBD mutation: PPARg1 K132A/R137A, NR concentration 270 nM, RXRa partner concentration 90 nM)
# How it was run: as §1
# [14] = tested on: PPARg DBDmut IVT, anti-PPARg (DBD mutation: PPARg1 K132A/R137A, NR concentration 270 nM)
# How it was run: as §1
# [15] = tested on: PPARg homodimer (NR concentration 180 nM)
# How it was run: as §1
# [16] = tested on: PXR:RXRa (NR concentration 270 nM, RXRa partner concentration 90 nM)
# How it was run: as §1
# [17] = tested on: PXR homodimer (NR concentration 270 nM)
# How it was run: as §1
# [18] = tested on: RARa:RXR (NR concentration 270 nM, RXRa partner concentration 90 nM)
# How it was run: as §1
# [19] = tested on: RARa homodimer (NR concentration 270 nM)
# How it was run: as §1
# [20] = tested on: RARb:RXRa (NR concentration 270 nM, RXRa partner concentration 90 nM)
# How it was run: as §1
Sequence,PBM binding z-score [1],PBM binding z-score [2],PBM binding z-score [3],PBM binding z-score [4],PBM binding z-score [5],PBM binding z-score [6],PBM binding z-score [7],PBM binding z-score [8],PBM binding z-score [9],PBM binding z-score [10],PBM binding z-score [11],PBM binding z-score [12],PBM binding z-score [13],PBM binding z-score [14],PBM binding z-score [15],PBM binding z-score [16],PBM binding z-score [17],PBM binding z-score [18],PBM binding z-score [19],PBM binding z-score [20]
ACTCGTAGGACAAAGGTCAGAGCTACGCCAGTGA,3.9,4.29,1.39,3.3,0.607,5.11,7.99,7.75,6.47,8.26,1.2,3.67,0.241,0.756,4.17,3.73,0.25,4.94,1.41,4.18
ACTAGCAGGCCAAGTTTGGGTCGCTCAAACAAAG,-0.398,-0.635,-0.922,-0.551,-0.759,-0.185,-0.746,-0.638,-1.08,-1.15,0.683,0.332,-0.842,-0.527,-0.566,-0.33,-0.606,-0.147,-1.09,0.491
ACTATTAGTTGAGTCGAGGGCAACCGATAGGTTG,0.84,0.505,0.226,0.34,0.349,0.703,0.466,0.452,0.0326,0.43,0.363,0.962,0.679,0.368,0.693,1.34,0.315,0.785,0.945,1.14
TCGAGTAGGTTAGTCGTGGCATTCAGCCAACATA,-0.318,-0.31,-0.35,-0.47,-1.11,0.293,-0.232,0.763,1.36,0.958,2.28,1.66,-0.875,-1.07,-0.343,-0.558,-0.596,-0.421,-0.619,-0.00522
CGTCAAAGTACAACTAAGGTAACGTAAAGCACGC,0.707,0.122,0.142,0.219,0.198,0.548,0.918,0.504,0.132,0.467,0.337,0.863,-0.144,0.398,0.606,0.34,0.247,2.1,0.546,1.34
TCATATAGGTAAACAGGTTAAAGTCCGTAAGTTA,0.775,1.24,0.749,1.34,0.393,2.69,2.85,3.9,4.25,3.91,4.76,4.3,1.02,1.02,1.31,1.29,0.911,1.79,1.77,0.998
GCTCCTAGGTCAACTGATGGTCAGCTAAAGCTCG,4.73,3.62,0.561,3.01,0.879,4.1,2.53,3.46,1.21,2.51,4.98,3.97,-0.903,0.266,2.06,2.28,-0.577,3.53,-0.186,4.35
ACAGACAGGTCAGTGAAGGTAACTCAGCTGGACG,2.55,1.83,-0.374,1.07,-0.266,2.47,1.18,1.05,-0.166,0.444,0.901,1.22,-0.0695,-0.218,0.397,1.57,-0.149,1.78,0.123,3.51
AGTACGAGGGCACGCTGAGTTGATAGCAGAGTAG,0.909,0.941,-0.408,0.078,-0.497,1.63,1.26,0.976,-0.181,0.652,2.66,2.52,0.166,0.462,0.0101,1.4,0.398,0.957,-0.0662,2.64
CCTACTGGGCCATTCAGAGGTGATTGATCATATG,-0.00465,0.0536,-0.239,-0.138,-0.593,0.81,0.504,0.898,-0.276,0.119,3.85,3.8,0.186,-0.0997,0.152,0.147,-0.0295,0.451,0.129,0.622
CCTTAAGGGTCAAGGTTATAGCACGGGTGGTACG,7.56,5.38,1.06,4.67,0.683,5.86,5.81,5.97,2.96,4.78,2.34,3.94,0.0433,0.353,2.23,4.37,0.453,5.62,1.31,5.4
AGAACGAGGGCACGCTGCGTTGATAGCAGAGTAG,0.623,0.419,-0.7,-0.144,-0.905,1.75,1.89,1.74,0.373,1,4.17,3.95,0.425,-0.427,0.0277,0.123,-0.527,0.344,-0.962,2.52
AGTCAAAGTTCACTAAGTAACGTAAGATTCAGCT,4.76,4.94,3.18,3.15,1.11,3.95,5.72,5.28,2.69,4.76,0.606,2.21,1.04,1.31,1.66,3.63,2.31,2.77,1.23,4.8

# From the supplement of paper PMC6555819
